HTT promoter inh: HTT promoter inhibition | HEK293 HTT promoter firefly luciferase reporter, 24 h | 48,000 compounds, 0.93% hits | AID 1508623 | Potency, µM (series often up to 57.5 µM), for inactives: top-dose activity change, negative = inhibition, hits mostly inhibitors; note: potency is the fitted concentration of half-maximal effect; nearly all actives have a fitted effect of over 50% in size
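Firefly luciferase signal from promoter-reporter HEK293 cells was scaled between vehicle (0%) and zero RLU (-100%). Compounds were tested at final concentrations of up to 57.5 uM over 24 h at 37 degrees C. PTC124 at 50 uM final served as control inhibitor.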
GPR32 ag: agonists of human resolvin D1 receptor DRV1 (GPR32); O75388; 48,000 compounds, 2.5% hits; activation, % at 76.9 µM; AID 1346428; CHO-K1 GPR32 beta-arrestin PathHunter luminescence, 90 min; zero percent set by DMSO-only wells;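 active = activation of at least 60% and not above a set upper limit, about 1 call in 100 departs from these limits; inconclusive = activation of 40% to 60%, or above that upper limit; inactive = activation under 40%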; note: 0% is about no effect
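Agonism was scored by beta-Gal fragment complementation (chemiluminescent read, 1 h detection at ambient temperature) reporting beta-arrestin binding to GPR32 in engineered CHO-K1 cells. Compound treatment lasted 90 min at 37 C, normalized to a DMSO basal control.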
B2AR arrestin ag: agonists recruiting beta-arrestin to human beta2-adrenergic receptor. P07550. HTLA Tango cells, beta-arrestin recruitment, luciferase luminescence, 18 h. Potency, µM (top dose mostly 46.1 µM), hits mostly activators. 44,000 tested, under 10 active. AID 1347077;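 note: potency is the fitted concentration of half-maximal effect; 0% = DMSO and full agonism = EC100 isoproterenol or metaproterenol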
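Receptor–beta-arrestin recruitment read by tTA-responsive luciferase: compound titrations (up to 46 µM) incubated 18 h with Tango cells, then luminescent substrate 15 min at room temperature. Concentration-response fits classified by r2, efficacy and activity.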
HTT-AS promoter: activates huntingtin-antisense promoter activity. HEK293 HTT-AS promoter firefly luciferase reporter, 24 h; response scale: percent change from vehicle, -100% = no light. Potency, µM (series often up to 57.5 µM), for the others: at the top dose activity change, positive = activation, hits mostly activators. 48,000 compounds, 0.24% hits; note: potency is the fitted concentration of half-maximal effect; nearly all actives have a fitted effect of over 55% in size
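Firefly luciferase signal from promoter-reporter HEK293 cells was scaled between vehicle (0%) and zero RLU (-100%). Compounds were tested at final concentrations of up to 57.5 uM over 24 h at 37 degrees C. PTC124 at 50 uM final served as control inhibitor.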
TSG101-PTAP inh: inhibitors of HIV-1 PTAP binding to human TSG101, validation; 44,000 tested, under 10 active; AID 1347069; Fluorescence polarization, FITC-PTAP peptide/Tsg101, 20 min; Potency, µM (doses to about 115 µM), most hits filed as inhibitors; note: potency is the fitted concentration of half-maximal effect; 0% is about no effect
Target sequence (Q99816 whole entry, looked up): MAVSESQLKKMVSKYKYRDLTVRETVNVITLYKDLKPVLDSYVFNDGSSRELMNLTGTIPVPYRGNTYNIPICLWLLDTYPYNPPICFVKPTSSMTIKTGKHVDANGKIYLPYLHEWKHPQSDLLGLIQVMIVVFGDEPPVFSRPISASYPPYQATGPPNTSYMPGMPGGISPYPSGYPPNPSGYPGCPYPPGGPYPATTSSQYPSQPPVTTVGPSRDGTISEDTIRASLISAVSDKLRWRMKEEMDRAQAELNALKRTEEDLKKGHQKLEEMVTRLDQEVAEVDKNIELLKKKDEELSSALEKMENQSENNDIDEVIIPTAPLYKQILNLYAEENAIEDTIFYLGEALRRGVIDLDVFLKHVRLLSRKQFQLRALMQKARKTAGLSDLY
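The Tsg101 binding domain, at 10 uM final, is mixed with compound and a FITC peptide bearing the PTAP motif (50 nM final). After 20 min at r.t., polarization is measured; actives defined by CRC class, efficacy cut-off 60% inhibition.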
GALK inhibitor: GALK (human) enzyme inhibition; 44,000 tested, under 10 active; P51570; Potency, µM (top dose mostly 57.5 µM), without a hit: top-dose activity, negative = inhibition, hits mostly inhibitors; recombinant GALK, Kinase-Glo ATP luminescence, 1 h;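 note: plate controls were full GALK reaction for no effect and reaction lacking GALK for full effect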
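Human GALK (5 nM) was incubated with 35 uM ATP and 100 uM galactose in 20 mM HEPES pH 8.0 with MgCl2, NaCl, DTT and BSA for 1 h at room temperature. Remaining ATP was measured by Kinase-Glo Plus luminescence.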
* hit, by the source's call; i = inactive; u = inconclusive; x = no result given; ! = not confirmed by another sample. Shown are actives, neighbours in structure and some others; about 3.7% of the full set was active somewhere. Unless noted, calls come from the whole dose curve; as a rule, active = well fitted curve in the direction sought with a large enough effect; inconclusive = small, poorly fitted or top-dose-only effect, or another doubt; inactive = no such curve, though single readings can be large; an effect the other way counts as inactive or inconclusive.

SMILES | HTT promoter inh | GPR32 ag | B2AR arrestin ag | HTT-AS promoter | TSG101-PTAP inh | GALK inhibitor
COc1ccc(CC(=O)NCCc2sc(-c3ccc(Cl)cc3)nc2C)cc1OC | -51% | 92* | i | -41% | i | -2%
Cc1cc(SCc2sc(-c3ccc(C(F)(F)F)cc3)nc2C)ccc1OCC(=O)O | 14% | x | x | 21% | x | x
COc1ccc(CC(=O)NCCc2csc(-c3cccc(F)c3)n2)cc1OC | -32% | 28 | i | -17% | i | 2%
O=C(CSc1nc(Nc2ccccc2)c2ccccc2n1)c1ccc(Cl)cc1 | -17% | 108* | i | -42% | i | -1%
C[C@@H](NCCCc1cccc(C(F)(F)F)c1)c1cccc2ccccc12 | u | 15 | x | -36% | x | x
Cn1c(-c2ccc(S(=O)(=O)N3CCCC3)cc2)csc1=Nc1ccc(Cl)c(Cl)c1 | 5µM* | -6 | i | -74% | i | 0%
O=C(Nc1ccccc1C(F)(F)F)c1ccc(F)c(S(=O)(=O)N2CCc3ccccc3C2)c1 | u | -24 | i | -24% | i | 2%
CCCN(c1ccccc1CC)S(=O)(=O)c1ccc2c(c1)CC(C)N2C(=O)C1CC1 (stereo not drawn) | 22µM* | -20 | i | -58% | i | 0%
Cc1c(OCC(F)(F)F)ccnc1CS(=O)c1nc2ccccc2[nH]1 (stereo not drawn) | 15% | 60*! | x | u | x | x
CCOc1c(Cl)cc(CNc2ccc3[nH]c(=O)[nH]c3c2)cc1OC | -19% | 85* | i | -41% | i | -1%
COc1ccccc1OCc1nc(-c2cccc(C)c2)no1 | 69% | 77* | i | 10µM* | i | 3%
Cc1ccccc1NC(=O)c1c(NC(=O)C(F)(F)F)sc2c1CCCCC2 | 2µM* | 20 | i | -96% | i | -1%
Cc1cccc(N(CC(=O)NCCSCc2ccc(Cl)cc2)S(C)(=O)=O)c1C | -29% | u | i | -26% | i | 3%
Cc1cc(C)cc(Nc2cc(C)nc3nncn23)c1 | 10% | 3 | i | -4% | i | 2%
Cc1ccc(C(=O)Nc2c(C)nc3ccccn3c2=O)cc1C | 52% | -3 | i | u | i | -5%
Cc1nc2c(-c3ccccc3)c(C)nn2c(C)c1CCC(=O)Nc1ccccc1F | u | 60* | i | -37% | i | 9%
CCCCN(CC)C(=O)c1c[nH]c2ccc(S(=O)(=O)N(C)c3ccc(Cl)cc3)cc2c1=O | -26% | 91* | i | -36% | i | 2%
CCN(C(=O)c1c(O)c2c(Cl)cccc2n(C)c1=O)c1ccccc1 | -12% | x | x | 0% | x | x
COc1ccc(OCC(O)Cn2c(NCCO)nc3c2c(=O)n(C)c(=O)n3C)cc1 (stereo not drawn) | 14µM* | -9 | i | -67% | i | 1%
O=C1OC2(c3ccccc31)c1cc(I)c(O)c(I)c1Oc1c2cc(I)c(O)c1I | -7% | -64 | x | -25% | x | x
COc1ccc(-c2nc(C)c(CCNC(=O)C(=O)Nc3c(C)cccc3C)s2)cc1OC | 1% | 70* | i | 1% | i | -1%
CCCCOc1cccc(C(=O)N(Cc2ccc(C)o2)c2ccccn2)c1 | 28µM* | 26 | i | -48% | i | 0%
COCCCNC(=O)c1sc2nc(C)c(C(=O)Nc3ccc(Cl)cc3)c(-c3ccc(Br)cc3)c2c1N | -28% | 64* | i | -3% | i | 1%

From PubChem BioAssay
